Screens deposited in PubChem BioAssay by several laboratories.
UBC9 SUMO inh = blocks human SUMOylation mediated by UBC9; P63279; HTRF SUMOylation assay, SAE1/SAE2 + UBC9, in vitro; inhibition, % at 35 µM; 0.36% of 290,000 active; in the data active means inhibition above about 50%, passing the limit was not always enough
SIRT5 block = sirtuin-5 (human) deacylase inhibition. Q9NXA8. Purified SirT5, succinyl-peptide AMC, trypsin-coupled fluorescence. inhibition, % at 15 µM. 1.1% of 330,000 active; in the data active means inhibition above about 15%
Casp6 inh = blocks human caspase-6 cleavage activity. P55212. purified caspase-6, Z-VEID-R110 cleavage fluorescence. inhibition, % at 12.5 µM. 0.53% of 350,000 active;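 active means mean inhibition across replicates at least about 35%, with every replicate also reaching that limit, limit read from the data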;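 further: 0% = median of neutral control wells and 100% = no fluorescence left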
Target sequence (P55212 24-179 limits assumed): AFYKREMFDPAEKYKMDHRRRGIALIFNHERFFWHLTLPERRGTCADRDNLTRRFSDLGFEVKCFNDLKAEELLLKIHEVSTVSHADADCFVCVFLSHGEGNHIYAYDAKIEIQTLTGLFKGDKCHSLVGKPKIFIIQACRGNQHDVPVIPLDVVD
Target sequence (P55212 194-293 limits assumed): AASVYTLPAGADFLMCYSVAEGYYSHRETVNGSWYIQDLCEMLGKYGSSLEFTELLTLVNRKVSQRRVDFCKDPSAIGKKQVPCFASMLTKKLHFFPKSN
NSD2 inh = inhibitors of human histone methyltransferase NSD2. O96028. inhibition, % at 12.5 µM. 0.54% of 310,000 active. AID 743445. NSD2 peptide methylation, AlphaScreen, 120 min; in the data active means inhibition above about 50%
* marks the source's active call; other numbers are inactive results; x = not tested or not shown. Most compounds without a hit are left out; they make up all but 1.6% or so of the library.

SMILES	UBC9 SUMO inh	SIRT5 block	Casp6 inh	NSD2 inh
CN(C)C(=O)C[C@@H]1C[C@H]2c3cc(NC(=O)CC4CC4)ccc3O[C@H]2[C@H](CO)O1	x	-4	7	x
C[C@@H]1CCCCO[C@@H](CN(C)Cc2ccc(C(F)(F)F)cc2)[C@@H](C)CN([C@@H](C)CO)C(=O)c2cc(NS(=O)(=O)c3ccc(Cl)cc3)ccc2O1	x	16*	0	x
CCCNC(=O)C[C@@H]1CC[C@H]2[C@H](COc3ccc(NC(=O)NCC)cc3C(=O)N2C)O1	x	3	-1	x
CCOc1ccc(S(=O)(=O)Nc2ccc(O)c(Sc3ncn[nH]3)c2)cc1	6	x	x	1
CN(C)CC(=O)Nc1ccc2c(c1)[C@@H]1C[C@@H](CC(=O)NCc3ccc(Cl)cc3)O[C@H](CO)[C@@H]1O2	x	-2	-2	x
O=C(CSC1CC(=O)N(c2ccc(C(=O)O)cc2)C1=O)Nc1ccc(Cl)cc1 (configuration not stated)	14	18*	x	1
Oc1ccc(Cl)cc1C=Nc1ccc2c3c(cccc13)CC2	57*	-6	-2	-1
CCCNC(=O)N1[C@H](C#N)[C@H](c2ccc(-c3cccnc3)cc2)[C@@H]1CO	x	2	0	x
COCCNC(=O)C1Nc2ccc(C(F)(F)F)cc2C2C=CCC12 (configuration not stated)	x	5	-3	x
COc1ccc(Cc2n[nH]c(=S)n2NC(=O)Nc2ccc(Cl)c(Cl)c2)cc1	97*	-1	3	x
COc1ccc2c3c([nH]c2c1)[C@@H](CO)N(C(C)=O)CC31CCN(C(=O)Nc2c(C)noc2C)CC1	x	-4	0	x
Cc1cccc(N2CCN(C(=O)CCS(=O)(=O)c3ccc(Br)cc3)CC2C)c1 (configuration not stated)	6	-2	67*	1
CC1C(=O)N(Cc2ccccc2F)c2ccccc2N1C(=O)c1c(F)cccc1F (configuration not stated)	-6	1	2	-2
N#C[C@@H]1[C@@H](c2ccccc2-c2ccccc2F)[C@H](CO)N1C(=O)C1CCC1	x	0	2	x
O=C(O)CCCN1C(=O)/C(=C\c2ccco2)SC1=S	39	7	32	101*
O=C(CSc1cccc[n+]1[O-])Nc1ccc(Cl)cc1F	x	-15	37*	2
O=S(=O)(c1ccc(F)cc1)N1CCCCN2[C@H](C1)[C@@H](c1ccc(-c3ccccc3F)cc1)[C@@H]2CO	x	14	-2	x
C[C@H](CO)N1C[C@H](C)[C@H](CN(C)C(=O)Cc2ccccc2)Oc2cc(C3=CCCCC3)ccc2S1(=O)=O	x	15*	-2	x
O=C(Nc1cccc2c(=O)[nH][nH]c(=O)c12)c1ccc([N+](=O)[O-])cc1	x	x	42*	4
Cc1ccc(S(=O)(=O)Nc2ccc3c(c2)C(=O)N([C@@H](C)CO)C[C@H](C)[C@H](CN(C)Cc2ccncc2)OCCCC[C@H](C)O3)cc1	x	8	-1	x
C[C@@H]1CN([C@H](C)CO)S(=O)(=O)c2ccc(C#CCN(C)C)cc2O[C@H]1CN(C)Cc1ccc(F)cc1	x	4	-6	x
COc1cccc(Nc2nc(CN3CCOCC3)nc3sc4c(c23)CCCC4)c1	-10	22*	0	-2
CO[C@H](CN(C)Cc1nccs1)[C@@H](C)CN([C@@H](C)CO)S(=O)(=O)c1ccc(C)cc1	x	19*	3	x
CC1(C(=O)NCc2cc(F)cc(C(F)(F)F)c2)C=CC2(CCCCC2)N1C(=O)c1ccccc1 (configuration not stated)	15	24*	1	x
O=C(Nc1cccc(-c2cn3ccccc3n2)c1)c1cc2ccccc2oc1=O	6	19*	-5	-2
SMILES	UBC9 SUMO inh	SIRT5 block	Casp6 inh	NSD2 inh
O=C(C[C@@H]1CC[C@@H](NC(=O)NC2CCCCC2)[C@@H](CO)O1)NCc1ccc(Cl)cc1	x	0	-1	x
CC12CCC(C(=O)NCCc3ccccc3)(OC1=O)C2(C)C (configuration not stated)	-2	15*	-1	-3
Cc1ccc(S(=O)(=O)N2C[C@H](O)COC[C@@H]3O[C@H](CC(=O)NCC4CCCCC4)CC[C@H]32)cc1	x	4	1	x
CC(C)NC(=O)Nc1ccc2c(c1)C(=O)N([C@H](C)CO)C[C@H](C)[C@H](CN(C)Cc1ccc(-c3ccccc3)cc1)O2	x	31*	0	x
O=C(CSc1cccc[n+]1[O-])Nc1ccc(Br)cc1Br	x	-7	-2	1
COc1ccc(NC(=O)N(C)C[C@@H]2Oc3cc(C#CCC(C)C)ccc3S(=O)(=O)N([C@H](C)CO)C[C@@H]2C)cc1	x	31*	-1	x
Cc1noc(C)c1NC(=O)N(C)C[C@H]1OCCCC[C@@H](C)Oc2ccc(N(C)C)cc2C(=O)N([C@@H](C)CO)C[C@H]1C	x	-1	-3	x
CC(=O)N1CCN(C(=O)c2cccc(S(=O)(=O)N3CCN(c4ccccc4)CC3)c2)CC1	x	-2	20	-1
